JMJD2A Tudor – inhibitors of human JMJD2A Tudor domain. O75164. AlphaScreen JMJD2A-Tudor / H3K4me3 peptide binding. Potency, µM (series often up to 114 µM), inactives show at the top dose activity change, negative = inhibition, actives largely listed as inhibitors. 4.4% of 390,000 active. AID 504339; note: % is set by controls: 0 for no effect and ±100 for the full control effect; nearly all actives have a fitted effect of over 50% in size
BAZ2B inh – blocks human BAZ2B; Potency, µM (series often up to 114 µM), inactives show at the top dose activity change, negative = inhibition, most hits filed as inhibitors; AID 504333; Q9UIF8; AlphaScreen BAZ2B-H3K14Ac peptide displacement; 4.4% of 360,000 active; note: % is set by controls: 0 for no effect and ±100 for the full control effect; nearly all actives have a fitted effect of over 60% in size
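BAZ2B (50 nM) with biotin-H3(5-23)K14Ac peptide (50 nM) in PBS pH 7.4, 0.01% Tween-20, preformed 30 min, then compound 30 min at room temperature; top concentration 110uM. AlphaScreen streptavidin donor/nickel chelate acceptor beads (10 ug/mL final), 20 min dark, signal read.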
ALOX12 inh – inhibitors of human 12S-lipoxygenase ALOX12. P18054. purified 12hLO, xylenol orange hydroperoxide absorbance. Potency, µM (top dose mostly 108 µM), without a hit: at the top dose activity change, negative = inhibition, hits mostly inhibitors. 1.1% of 580,000 active; note: % is set by controls: 0 for no effect and ±100 for the full control effect
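Purified human 12hLO (150 nM final) in 25 mM Hepes, 0.01% Triton X-100, pH 7.0 was preincubated 15 min at room temperature with compound. Then 40 uM arachidonic acid was added, 30 min. Hydroperoxide was read by Fe-XO absorbance ratio 573/405 nm.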
PLK1 PBD block – PLK1 (human) polo-box domain binding inhibition. Plk1 PBD binding of FITC phosphopeptide, fluorescence polarization. Potency, µM, inactives show max response, negative = inhibition, usual class: inhibitors. 2.8% of 360,000 active; note: series mostly up to about 57 µM; % is set by controls: 0 for no effect and ±100 for the full control effect; nearly all actives have a fitted effect of over 65% in size
G9a block – G9a (human) methyltransferase inhibition | Potency, µM (doses to about 102 µM), inactives show top-dose activity, negative = inhibition, most hits filed as inhibitors | Q96KQ7 | G9a H3K9 monomethylation, AlphaScreen, 2 h | 8.8% of 350,000 active; note: % is set by controls: 0 for no effect and ±100 for the full control effect; nearly all actives have a fitted effect of over 75% in size
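G9a (20 nM) preincubated 15 min RT with compounds, then 500 nM biotinylated H3K9 peptide and 20 uM SAM added; 2 h RT reaction. Monomethyl-H3K9 product detected by AlphaScreen with anti-H3K9me1 antibody, streptavidin donor and anti-rabbit IgG acceptor beads.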
HP1b binding inh – HP1-beta chromodomain-methylated histone interaction inhibition. AlphaScreen HP1-beta / biotin-H3K9me3 peptide binding. Potency, µM (top dose mostly 114 µM), inactives show at the highest dose activity change, negative = inhibition, most hits filed as inhibitors. 0.56% of 390,000 active. AID 540317; note: nearly all actives have a fitted effect of over 70% in size
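HP1-beta protein (50 nM final) preincubated 30 min at room temperature with biotinylated H3(1-18)K9me3 peptide (50 nM) in PBS pH 7.4, 0.01% Tween-20, then compound added for 30 min. AlphaScreen streptavidin donor/nickel chelate acceptor beads (10 ug/mL final), 30 min dark, luminescence read.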
Active calls of the source: *; u = inconclusive; x = no result given; [ ] = remark or other dose. A selection: hits, their analogues and other compounds. The true share with any hit is near 9%. Calls come from the whole dose curve; as a rule, active = well fitted curve in the direction sought with a large enough effect; inconclusive = small, poorly fitted or top-dose-only effect, or another doubt; inactive = no such curve, though single readings can be large; an effect the other way counts as inactive or inconclusive. Potency is the fitted concentration of half-maximal effect.

SMILES	JMJD2A Tudor	BAZ2B inh	ALOX12 inh	PLK1 PBD block	G9a block	HP1b binding inh
Cc1cc(-c2ccccc2)n2nc(-c3ccc(Cl)cc3)cc2n1	22.8%	21.9%	-12.2%	x	8.5%[59 µM]	39.1%
Cc1cc(C)nc(SCC(=O)NNS(=O)(=O)c2ccc(C#N)cc2)n1	44.7µM*	56.2µM*	u	u	7.94µM*	u
COCCn1c(-c2ccc(-c3ccc([N+](=O)[O-])cc3Br)o2)nc2c1c(=O)[nH]c(=O)n2CC(C)C	-20.3%	-29.4%	u	-5.9%	35.5µM*	20.9%
COc1cc(OC)cc(C(=O)Nc2ccc(-c3nc4ccccc4s3)cc2C)c1	-2.6%	-18.5%	-1.0%	x	-1.3%[59 µM]	22.9%
COc1ccc(CN2C(=O)C(n3cccc3)c3ccccc32)cc1 (stereo not drawn)	x	x	-22.7%	x	x	x
CCCCC1=CC2=CC(=O)C(C)(OC(=O)CC)C(=O)C2=CN1C(CO)CO (stereo not drawn)	-7.8%	-1.0%	17.4%	-3.4%	-6.4%[59 µM]	29.7%
COc1ccccc1C(=O)Nc1ccnn1C1CCN(C(=O)C2CCOC2)CC1 (stereo not drawn)	-4.7%	-2.5%	-1.0%	u	23.0%	78.1%
NS(=O)(=O)c1ccc(Oc2ccc(S(N)(=O)=O)cc2)cc1	-4.9%	-0.5%	3.0%	2.3%	-4.5%	54.4%
COc1ccc(OCC#CCNC(C)(C)C)cc1	39.8µM*	56.2µM*	-23.4%	-9.5%	7.94µM*	u
CCN(CC)S(=O)(=O)c1ccc(Cl)c(NC(=S)NC(=O)C2CCCC2)c1	-29.5%	3.4%	15.8µM*	-10.4%	-0.8%[59 µM]	31.1%
CCCN(CC(=O)Nc1cccc(Br)c1)CC(=O)Nc1ccc(F)c(F)c1F	-2.8%	15.1%	-25.3%	-0.4%	11.2µM*	57.9%
CNC(=O)CCn1ncc2cc(OC3CCc4cccc(-c5ccc(O)c(F)c5)c43)ccc21 (stereo not drawn)	x	x	50.1µM*	x	x	x
Cc1cccc2nc(CSC(=N)N)c(Br)n12	-0.7%	-30.7%	-16.3%	-14.3%	8.91µM*	35.9%
N#CC1=C(N)Oc2c(O)cc3ccccc3c2C1c1ccsc1 (stereo not drawn)	u	u	44.7µM*	-13.0%	3.9%[59 µM]	-19.0%
O=C(Nc1cccnc1)Nc1ccc(Cl)cc1Cl	u	-18.6%	25.1µM*	-2.8%	50.1µM*	42.4%
Cn1cnnc1SCC(=O)N1c2ccccc2-c2c(ssc2=S)C1(C)C	x	-1.7%	x	x	u	x
Oc1ccc(-c2csc(Nc3ccccn3)n2)cc1	-27.1%	u	-3.7%	6.9%	70.8µM*	2.7%
COCCN1CCn2c(nc3cc(NC(=O)c4cccs4)ccc32)C1	-11.6%	-33.5%	-4.0%	-12.5%	20µM*	16.2%
CSC1=C(C#N)C(c2ccccc2Cl)C(C(=O)c2cccs2)C(O)(C(F)(F)F)N1 (stereo not drawn)	-26.5%	-4.8%	-19.7%	-6.8%	u	17.5%
CCn1c(Cc2cccc3ccccc23)nnc1SCC(=O)Nc1nccs1	79.4µM*	5.6%	11.0%	-0.6%	10µM*	26.1%
O=C(NCc1ccc(Cl)cc1)c1cccnc1	-4.6%[11.4 µM]	19.3%	-8.1%	23.8µM*	21.1%	-1.5%
COc1ccc(-c2noc([C@@H]3C[C@@H](O)CN3Cc3ccc(CO)o3)n2)cc1	x	x	44.7µM*	x	x	x
COc1cccc(/C=N/N2CCN(c3ccc(Cl)cc3)CC2)c1OC	u	u	6.0%	2.4%	-0.8%	20.4%
COc1ccc(NC(=O)CN(C)CC(=O)Nc2cccc(C(C)=O)c2)cc1	10µM*	35.5µM*	-13.9%	0.4%	4.47µM*	u
O=C(/C=C/Nc1ccccc1F)c1cccs1	-7.6%	0.9%	u	2.5%	31.6µM*	27.6%
SMILES	JMJD2A Tudor	BAZ2B inh	ALOX12 inh	PLK1 PBD block	G9a block	HP1b binding inh
C#CCOCCOCCOCCNc1nc(N2CCN(C(=O)[C@H](CCC(=O)O)n3cc(C(N)Cc4ccc(O)cc4)nn3)CC2)nc(N2CCN(C(=O)[C@H](CCC(=O)O)n3cc(C(N)Cc4ccc(O)cc4)nn3)CC2)n1 (stereo partly drawn)	50.1µM*	50.1µM*	-1.7%	6.9%	u	31.9%
CCC(=O)N1c2ccc(S(=O)(=O)CCC(=O)NCc3cccc(OC)c3)cc2CC1C (stereo not drawn)	-8.0%	x	-20.9%	x	-2.3%[59 µM]	8.1%
N#CCCn1cc(C(=O)Nc2ccc(C(=O)O)cc2)c(-c2cccs2)n1	15.8µM*	-5.8%	-8.5%	5.97µM*	11.0%[59 µM]	18.0%
O=C(COC(=O)c1cnc2ccccc2n1)NC1CCCCC1	x	x	-14.2%	x	x	x
O=S(=O)(c1ccccc1)N1CCC(O)(CSc2ccccc2)CC1	0.0%	8.7%	2.7%	-19.9%	40.6%	3.8%
CCCCc1ccc(/C=C2\C(=O)ON=C2c2ccccc2)s1	-10.7%	9.2%	-11.6%	-9.2%	21.0%[59 µM]	31.0%
CS(=O)(=O)c1ccc(-c2cccc(NC(=O)c3ccco3)c2)nn1	-0.7%	-5.0%	10.5%	-0.2%	-29.8%	21.6%
CC1CCCCN1C(=S)NC(=O)c1ccco1 (stereo not drawn)	-35.7%	-36.3%	u	u	u	-18.2%
NC(=O)[C@@H]1CCCNc2c(I)cc([N+](=O)[O-])cc2C(=O)N[C@@H](CCC(=O)O)C(=O)N[C@@H](CO)C(=O)N1	-5.6%	-5.0%	x	-1.0%	35.5µM*	39.5%
CCOC(=O)c1c(CSC(=N)N)n(-c2ccc(Br)cc2)c2cc(Br)c(OC(C)=O)cc12	-35.9%	u	-11.6%	-11.8%	70.8µM*	5.9%
O=C(Nc1ccc2c(c1)OCO2)c1ccccn1	4.47µM*	u	5.62µM*	-10.2%	1.58µM*	u
COc1ccc2nc(SCC(N)=O)[nH]c2c1	-2.3%	3.7%	0.0%	-3.1%	-24.5%[12.7 µM]	36.3%
NC(=O)C[C@H]1NC(=O)[C@H](CCC(=O)O)NC(=O)c2cc([N+](=O)[O-])cc(I)c2NCCC[C@@H](C(N)=O)NC1=O	-19.3%	u	-15.4%	-21.6%	44.7µM*	40.7%
COc1ccccc1CNC(=O)c1cc(-c2ccccc2C)nn1CC1CC(c2cccnc2)=NO1 (stereo not drawn)	-34.8%	-11.5%	-3.0%	-6.2%	-2.8%[0.501 µM]	6.2%
Cc1ccc(-n2nnnc2SCC(=O)Nc2ccc(N3CCN(C)CC3)cc2)c(C)c1	6.6%	u	-28.3%	2.3%	50.1µM*	54.6%
Cc1ccc(S(=O)(=O)N2CCCCC2)cc1NC(=O)COC(=O)CNC(=O)c1cc(Cl)cc([N+](=O)[O-])c1	-19.2%	-29.8%	-17.6%	3.7%	6.4%[59 µM]	5.1%
O=C(O)c1ccc(NC2=C(N3CCOCC3)C(=O)c3ccccc3C2=O)cc1	-17.2%	u	u	-12.4%	u	12.6%
Nc1n[nH]c(-c2ccc(F)cc2)n1	u	u	-15.3%	-4.5%	44.7µM*	19.3%
CC(=O)Cc1cc(O)c2ccccc2c1OC(=O)c1ccc(Br)cc1	-1.8%	-6.3%	0.0%	-6.9%	0.5%	21.0%
Brc1ccc(OCCCCCN2CCOCC2)cc1	3.16µM*	35.5µM*	u	-7.7%	3.16µM*	-25.2%

Assay outcomes from PubChem BioAssay.
